# Most compounds without a hit are left out; they make up all but 2.6% or so of the library.
# Gli-Sufu antag: Gli-Sufu pathway antagonists, primary screen, luciferase luminescence, Sufu-KO-LIGHT cells, uHTS; inhibition, % at 5 µM; 340,000 tested, 0.74% active; Sufu-KO-LIGHT fibroblasts, Gli luciferase reporter luminescence; AID 588413, 2011;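 active = inhibition above about 55%, limit read from the data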;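 note: 0% = DMSO-treated cells and 100% = wells with medium but no cells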
# H9c2 TAG inh: inhibitors of triacylglycerol accumulation, primary screen, cell-based, uHTS, fluorescence, H9c2 | AID 651582, 2012 | H9c2 cells, Nile Red lipid (TAG) fluorescence; cells loaded with 200 µM oleic acid | 230,000 tested, 0.66% active | inhibition, % at 12.5 µM;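 active = pattern-corrected inhibition of lipid staining of at least 50% with the nuclear-stain viability signal not falling by more than 50%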;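 note: 0% = DMSO wells and 100% = triacsin C control wells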
# COUP-TFII inh: NR2F2 transcriptional activity inhibitors, primary screen, cell-based, luciferase reporter, HEK293T, luminescence; HEK293T NGFI-A luciferase reporter; COUP transcription factor 2 (Homo sapiens), P24468; 370,000 tested, 0.7% active; inhibition, % at 8.6 µM;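 active = inhibition above a per-plate cutoff, mean inhibition of test wells between control levels plus 3 SD, cut at about 38% in these data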;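 note: cells cotransfected with COUP-TFII expression vector driving the NGFI-A reporter; 0% = median of COUP-TF2 test wells and 100% = reporter-only cells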
# Target sequence (P24468 whole entry, looked up): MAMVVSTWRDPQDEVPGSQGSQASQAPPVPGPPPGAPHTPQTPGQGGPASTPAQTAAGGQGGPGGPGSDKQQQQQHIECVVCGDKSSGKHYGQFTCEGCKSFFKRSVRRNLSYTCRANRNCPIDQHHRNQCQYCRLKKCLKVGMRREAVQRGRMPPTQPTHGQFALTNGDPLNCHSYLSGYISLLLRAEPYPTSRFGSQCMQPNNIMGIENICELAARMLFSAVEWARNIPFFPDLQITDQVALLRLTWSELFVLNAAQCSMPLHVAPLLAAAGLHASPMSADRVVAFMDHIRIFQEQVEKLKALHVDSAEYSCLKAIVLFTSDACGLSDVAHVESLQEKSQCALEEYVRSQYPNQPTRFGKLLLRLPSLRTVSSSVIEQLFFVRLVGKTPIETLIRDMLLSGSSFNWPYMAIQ
# 697 NFkB inh: inhibitors of PMA/ionomycin-induced NF-kB reporter, 697 cells, primary screen, B-cell NF-kB inhibitor project, cell-based, luminescence, uHTS; 697 B-cell NF-kB luciferase reporter, 16 h; inhibition, % at 4 µM; 330,000 tested, 0.33% active; AID 435022, 2010; in the data active = inhibition above about 35%
# Cardio protect: cardioprotection against H2O2-induced cell death, primary screen, uHTS, H9c2 cells, ATPLite luminescence; H9c2 cardiomyocytes, H2O2 injury protection, 2 h; protection from H2O2 cell death, % at 20 µM; 360,000 tested, 0.63% active; AID 588492, 2011;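 active = compounds giving at least 50% protection of heart cells from peroxide-induced death in the single-dose screen, raw or plate-pattern-corrected value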;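 note: 0% = DMSO wells with peroxide and 100% = DMSO wells without peroxide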
# Jurkat NFkB inh: inhibitors of induced NF-kB luciferase reporter, primary screen, TCR NF-kB activation inhibitor project, cell-based, luminescence, uHTS | Jurkat, PMA/ionomycin-induced NF-kB luciferase reporter | AID 435003, 2010 | 330,000 tested, 0.53% active | inhibition, % at 4 µM; in the data active = inhibition above about 50%
# Gli antag conf: Gli-SUFU pathway antagonists, confirmation, single concentration, luciferase luminescence, Sufu-KO-LIGHT cells. Gli luciferase reporter. inhibition, % at 5 µM. shares compounds with Gli-Sufu antag. 2,500 tested, 40% active;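 active = mean inhibition at 5 µM reaching about 45%, limit read from the data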;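 note: plate controls were DMSO-treated cells for no effect and wells lacking cells for full effect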
# Gli cytotox: cytotoxicity in Sufu-KO-LIGHT cells, confirmation, cytotoxicity control for Gli-SUFU antagonist project, cell-based, ATP luminescence, single concentration | shares compounds with Gli-Sufu antag | cytotoxicity, % at 5 µM | 2,500 tested, 32% active | AID 651994, 2013;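 active = mean cytotoxicity at 5 µM above about 25%, limit read from the data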;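 note: cells exposed to compound overnight for roughly 16 to 18 hours; plate controls were DMSO wells with cells for no effect and medium without cells for full effect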
# Wnt3a counter: Wnt3a reporter signal inhibition, confirmation, counter-screen for Gli-SUFU antagonist project, Wnt-LIGHT cells, luminescence, single concentration | shares compounds with Gli-Sufu antag | Wnt3a-driven luciferase reporter | inhibition, % at 6.25 µM | 2,500 tested, 20% active | AID 651995, 2013;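 active = mean inhibition above about 25%, limit read from the data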
# The depositor's hits bear a star; . = not tested or not shown.
SMILES,Gli-Sufu antag,H9c2 TAG inh,COUP-TFII inh,697 NFkB inh,Cardio protect,Jurkat NFkB inh,Gli antag conf,Gli cytotox,Wnt3a counter
COC(=O)[C@]12C[C@H](CC(=O)NCc3cccc(C(F)(F)F)c3)C(=O)N(Cc3ccco3)C1=C[C@H](C1CCCC1)O[C@@H]2C,.,.,1.2,.,.,.,.,.,.
COCCn1c(SCC(=O)Nc2cc(C)on2)nc2c(c1=O)SCC2,51.7,.,-5.4,-15.1,5.0,7.7,20.4,-4.1,-10.7
Cc1ccc(C2=C(CC(=O)O)C(=O)CC2)cc1,55.5*,.,-9.7,13.8,3.4,-8.8,28.8,18.6,7.2
O=c1c2ccccc2nnn1Cc1ccco1,.,.,-3.3,.,.,.,.,.,.
COc1ccc(OC)c(C(=O)NC(CC(N)=O)c2ccc(NCCN3CCOCC3)c([N+](=O)[O-])c2)c1 (stereo not drawn),94.4*,-0.2,8.5,-12.3,10.2,-25.3,10.7,8.9,-22.7
COC(=O)[C@]12C[C@H](CC(=O)N3CCC(c4ccccc4)CC3)C(=O)N(Cc3cccc4ccccc34)C1=C[C@H](COCc1ccccc1)O[C@@H]2C,.,.,22.4,.,.,.,.,.,.
CCOC(=O)c1ccc2c(c1)n(CC)c(/C=C/N(C)c1ccccc1)[n+]2CC,83.3*,.,2.7,14.9,-14.3,34.5,85.5*,30.7*,33.5*
CCN(CC)S(=O)(=O)c1cccc(C(=O)N/N=C/c2cccc(O)c2O)c1,70.9*,25.6,-46.8,-48.4,24.1,5.5,50.8*,47.8*,36.3*
O=C(CSc1nc2sc3c(c2c(=O)n1-c1ccc(Cl)cc1)CCCC3)c1ccccc1Cl,.,.,-6.2,.,.,.,.,.,.
CSCCC(NS(=O)(=O)c1ccc(Br)cc1)C(=O)OCC(=O)NC1CC1 (stereo not drawn),51.4,-18.2,-3.2,7.2,-3.5,-2.3,17.2,15.8,3.3
O=C(N/N=C/c1cc(Br)ccc1O)C(=O)Nc1ccccc1OC(F)(F)C(F)F,59.5*,.,13.1,.,33.5,.,73.1*,31.7*,58.1*
OC(c1ccccc1)(c1ccccc1)C1CCN(CCCNc2cccc(OC(F)(F)F)c2)CC1,.,.,-6.9,.,.,.,.,.,.
CCOC(=O)[C@@]12CN(C(=O)OC(C)(C)C)CC=C1N(Cc1ccc(OC)cc1)C(=O)[C@H]2CC(=O)NCCCCc1ccccc1,.,.,-2.4,.,.,.,.,.,.
COC(=O)c1cc2c(c3c4cc(OC)ccc4n(S(=O)(=O)c4ccc(F)cc4)c13)C(=O)N(Cc1ccccc1)C2,.,.,-9.8,.,.,.,.,.,.
COc1ccccc1N1C(C)=CC(=C(C#N)c2nc3ccccc3s2)C=C1C,53.1,.,0.7,-34.5,-5.7,-3.6,53.5*,10.9,38.1*
c1ccc(-c2nnc(-c3ccccc3)o2)cc1,-72.7,-26.2,-63.6,-130.5,-20.0,-114.3,.,.,.
CN(C)c1nc(-c2ccccn2)nnc1-c1ccccc1,66.0*,-87.4,-28.8,-19.8,66.6*,-1.6,65.7*,23.8,72.0*
O=C(Cc1ccccc1)NCCS(=O)(=O)N1CCN(c2cccc(Cl)c2)CC1,-7.2,0.8,-5.6,0.1,0.9,-2.8,.,.,.
COC(=O)[C@]12C[C@H](CC(=O)N3CCSCC3)C(=O)N(Cc3ccccc3)C1=C[C@H](C(C)C)O[C@@H]2C1CC1,.,.,18.8,.,.,.,.,.,.
O=C1NC(=O)C2C3C=CC(C12)C1C(=O)NC(=O)C31 (stereo not drawn),.,.,-20.1,.,.,.,.,.,.
C/C(=N\O)C(C)(C)Nc1ccccc1F,95.8*,5.9,16.7,4.1,6.3,-0.7,10.1,13.4,-27.3

# Screens as filed in PubChem.
